Values joined by “and” are separate entries in the source; they are usually repeats but may differ in a detail not shown here. Equal values may be shown once. About 83,000 compounds went through this panel and 20% of them were active in at least one assay; those are over-represented in the sample as a whole.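 96-well plates, one dose, 48 hours. Percent growth reported; active if below 10.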 Active and inactive are the calls of the source.
What was measured:
Assay in all cases: NCI-60 one-dose screen, 48 h (100 = growth as untreated, 0 = no growth, -100 = all killed)
Conditions in all cases: 10 µM unless noted
SR leukemia = test system: SR leukemia
RPMI-8226 leukemia = test system: RPMI-8226 leukemia
OVCAR-8 ovarian = test system: OVCAR-8 ovarian
OVCAR-5 ovarian = test system: OVCAR-5 ovarian
OVCAR-4 ovarian = test system: OVCAR-4 ovarian
SK-OV-3 ovarian = test system: SK-OV-3 ovarian
OVCAR-3 ovarian = test system: OVCAR-3 ovarian
HS 578T breast = test system: HS 578T breast
NCI/ADR-RES ovarian = test system: NCI/ADR-RES ovarian
T-47D breast = test system: T-47D breast
BT-549 breast = test system: BT-549 breast
MDA-MB-435 melanoma = test system: MDA-MB-435 melanoma
SW-620 colon = test system: SW-620 colon
MCF7 breast = test system: MCF7 breast
HCT-116 colon = test system: HCT-116 colon
HCC-2998 colon = test system: HCC-2998 colon
KM12 colon = test system: KM12 colon
IGROV1 ovarian = test system: IGROV1 ovarian

Measured: growth

CC(C)C(=O)Nc1ccc([N+](=O)[O-])c(C(F)(F)F)c1
inactive: SR leukemia 76.4% and 88.4% | RPMI-8226 leukemia 63.9% | OVCAR-8 ovarian 101% and 56.1% | OVCAR-5 ovarian 90.4% | OVCAR-4 ovarian 83.1% and 92.5% | SK-OV-3 ovarian 80.2% and 99.6% | OVCAR-3 ovarian 86.3% and 98.2% | HS 578T breast 101% and 85.4% | NCI/ADR-RES ovarian 86.2% and 96% | T-47D breast 85.3% and 89.6% | BT-549 breast 84.7% and 85.9% | MDA-MB-435 melanoma 87% and 99.6% | SW-620 colon 93.8% and 96.5% | MCF7 breast 102% and 90% | HCT-116 colon 94.8% and 92.8% | HCC-2998 colon 97.2% and 106% | KM12 colon 89.3% and 98.4%

Clc1ccc(SSc2ccc(Cl)cc2)cc1
inactive: SR leukemia 104% | RPMI-8226 leukemia 102% and 58.2% | OVCAR-8 ovarian 97.6% and 86% | OVCAR-5 ovarian 93.9% and 119% | OVCAR-4 ovarian 103% and 84.9% | SK-OV-3 ovarian 106% and 125% | OVCAR-3 ovarian 101% and 110% | HS 578T breast 97.9% and 93.4% | NCI/ADR-RES ovarian 99.2% and 81.8% | T-47D breast 96.2% and 103% | MDA-MB-435 melanoma 94% and 100% | SW-620 colon 97.3% and 88.8% | MCF7 breast 102% and 75.1% | HCT-116 colon 95.9% and 71% | HCC-2998 colon 96.8% and 98%
89% (inactive) and 9.06% (active): BT-549 breast

CCN(CC)CCC(CNc1ccnc2cc(Cl)ccc12)c1ccc(OC)cc1 (stereo unspecified)
inactive: RPMI-8226 leukemia 60.1% and 39% | OVCAR-8 ovarian 63.6% and 46% | OVCAR-5 ovarian 76.1% and 89.4% | OVCAR-4 ovarian 29.8% and 47.4% | SK-OV-3 ovarian 92.7% and 78.5% | OVCAR-3 ovarian 84.3% and 80.9% | HS 578T breast 74% | NCI/ADR-RES ovarian 76.7% and 72.8% | T-47D breast 57.9% and 77.2% | BT-549 breast 72.2% and 66.1% | SW-620 colon 77.2% and 61.2% | MCF7 breast 80.6% and 72.3% | HCT-116 colon 46.5% and 39.4% | HCC-2998 colon 70.9% and 52.7% | KM12 colon 77.9% and 75.8%
active: SR leukemia -26% and -16.4% | MDA-MB-435 melanoma 8.96% and -30.1%

CC(C)(O)Cn1cc(-c2ccc3nc(OC4CC4)ccc3c2)c2c(N)ncnc21
inactive: SR leukemia 49.9% and 21% | RPMI-8226 leukemia 55.3% and 39.9% | OVCAR-8 ovarian 90.2% and 63.6% | OVCAR-5 ovarian 84.7% and 48.4% | OVCAR-4 ovarian 96.3% and 63.1% | SK-OV-3 ovarian 83.4% and 57.9% | OVCAR-3 ovarian 109% and 69.8% | HS 578T breast 71.1% and 31.9% | NCI/ADR-RES ovarian 94.9% and 67.1% | BT-549 breast 84.7% and 66.4% | MDA-MB-435 melanoma 93.7% and 61% | SW-620 colon 97.4% and 63.8% | MCF7 breast 69.6% and 39.6% | HCT-116 colon 70.3% and 52.4% | HCC-2998 colon 99.7% and 89.4% | KM12 colon 84.1% and 56.8%
47.6% (inactive) and 5.84% (active): T-47D breast

O=C(Nc1ccc(Br)cc1)c1cc(Br)ccc1O
inactive: OVCAR-8 ovarian 22.5% and 20.5% | OVCAR-5 ovarian 30.4% and 17.4%
16.9% (inactive) and -8.2% (active): RPMI-8226 leukemia
9.76% (active) and 24.8% (inactive): OVCAR-4 ovarian
24.4% (inactive) and -42.1% (active): HCC-2998 colon
12.4% (inactive) and 4.33% (active): SW-620 colon
14.7% (inactive) and -7.33% (active): T-47D breast
active: SR leukemia 1.42% | SK-OV-3 ovarian 4.48% and -11.3% | OVCAR-3 ovarian -18.3% and -5.1% | HS 578T breast -1.71% and -5.35% | NCI/ADR-RES ovarian 4.45% and -5.6% | BT-549 breast -16.1% and -40.7% | MDA-MB-435 melanoma -1.59% and -13.4% | MCF7 breast 5.04% and 4.44% | HCT-116 colon 0.123% and 0.553% | KM12 colon 4.3% and -15.4%

O=C1c2c(O)cc(O)cc2OC(c2ccc(O)c(O)c2)C1O (stereo unspecified)
inactive: SR leukemia 101% | RPMI-8226 leukemia 99.5% | OVCAR-8 ovarian 99.1% | OVCAR-5 ovarian 104% | OVCAR-4 ovarian 113% | SK-OV-3 ovarian 109% | IGROV1 ovarian 126% | OVCAR-3 ovarian 123% | HS 578T breast 109% | T-47D breast 103% | MDA-MB-435 melanoma 111% | SW-620 colon 104% | MCF7 breast 102% | KM12 colon 114%

COc1ccc(-c2cn[nH]c2-c2cc(OC)c(OC)c(OC)c2)cc1N
30.8% (inactive) and 5.24% (active): BT-549 breast
9.16% (active) and 16.9% (inactive): KM12 colon
inactive: SR leukemia 12% and 19.5% | RPMI-8226 leukemia 29.4% and 23.7% | OVCAR-8 ovarian 21.3% and 12.9% | OVCAR-5 ovarian 46% and 48.7% | OVCAR-4 ovarian 47.6% and 38.8% | SK-OV-3 ovarian 23% and 36.5% | IGROV1 ovarian 37.2% and 15.6% | HS 578T breast 39.5% and 40% | T-47D breast 73% and 86.7% | SW-620 colon 24.7% and 27.7% | MCF7 breast 21.6% and 15.8% | HCC-2998 colon 13.7% and 23%
active: OVCAR-3 ovarian -7.09% and -1.14% | MDA-MB-435 melanoma -47.4% and -19% | HCT-116 colon 3.95% and 7.78%

O=C(/C=C\c1ccnc2ccccc12)c1ccc([N+](=O)[O-])cc1
active: SR leukemia 6.51% | HCT-116 colon 0.905% and -94%
31.1% (inactive) and -26.4% (active): RPMI-8226 leukemia
inactive: OVCAR-8 ovarian 99.1% and 73.5% | OVCAR-5 ovarian 89.4% and 96.3% | OVCAR-4 ovarian 85.3% and 63.1% | SK-OV-3 ovarian 95% and 89.6% | IGROV1 ovarian 108% and 92.9% | OVCAR-3 ovarian 100% and 87.8% | HS 578T breast 107% and 88.6% | T-47D breast 70.3% and 59.3% | BT-549 breast 80.4% and 77.9% | MDA-MB-435 melanoma 93.2% and 46.5% | MCF7 breast 75.8% and 25.4% | HCC-2998 colon 82.7% | KM12 colon 83.3% and 33.1%
80.6% (inactive) and 6.55% (active): SW-620 colon

Cc1cc(O)c(C(C)C)cc1N
inactive: SR leukemia 97.1% and 115% | RPMI-8226 leukemia 84.3% and 92.6% | OVCAR-8 ovarian 99.3% and 106% | OVCAR-5 ovarian 101% and 103% | OVCAR-4 ovarian 84.5% | SK-OV-3 ovarian 100% | IGROV1 ovarian 103% and 114% | OVCAR-3 ovarian 76.6% and 116% | HS 578T breast 120% and 99.7% | NCI/ADR-RES ovarian 102% and 98.8% | BT-549 breast 109% and 98.1% | MDA-MB-435 melanoma 117% and 98.9% | SW-620 colon 109% and 102% | MCF7 breast 94.3% and 92.7% | HCT-116 colon 87.2% and 104% | HCC-2998 colon 105% and 94.2% | KM12 colon 110% and 114%

CC1=C[C@H]2c3c(c(O)c(O)c4oc5cc(O)cc(O)c5c(=O)c34)[C@H](c3cc(O)c(O)c4oc5cc(O)cc(O)c5c(=O)c34)[C@H]2C(C)(C)C1
inactive: OVCAR-5 ovarian 11% and 12.4%
20.7% (inactive) and 7.19% (active): OVCAR-4 ovarian
active: SR leukemia 1.73% and 3.96% | RPMI-8226 leukemia 4.38% and -30.3% | OVCAR-8 ovarian 4.35% and 4.94% | SK-OV-3 ovarian -1.03% | OVCAR-3 ovarian -5.67% and -43.9% | HS 578T breast 3.36% and -17.1% | T-47D breast -1.57% | BT-549 breast 7.04% and -11.3% | MDA-MB-435 melanoma -69.8% and -76.7% | SW-620 colon -37.8% and -80.9% | MCF7 breast -19.7% and -76.5% | HCT-116 colon -61.9% and -52.5% | KM12 colon -27% and -71.5%
14.1% (inactive) and -13.1% (active): IGROV1 ovarian
14.3% (inactive) and -61% (active): HCC-2998 colon

From PubChem BioAssay (NCI)
